Screening data: PubChem BioAssay, National Center for Advancing Translational Sciences (NCATS)
Only some compounds are listed: those with a hit (about 9.4% of all), similar ones and a draw of the others.
SMN2 splice up: qHTS Assay for Enhancers of SMN2 Splice Variant Expression; HEK293 SMN2-luciferase splicing reporter, luminescence, 30-36 h; hit rate 2.8% among 210,000; Potency, µM (top dose mostly 46.1 µM), for inactives: at the highest dose activity change, positive = activation, usual class: activators; also: % of control where 0% means no effect; nearly all actives have a fitted effect of over 55% in size
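qHTS luciferase splicing reporter: luminescence rises when SMN2 exon 7 is included in transfected HEK293 cells. Compound exposure lasted 30-36 h at 37C, with 4.5 mM final sodium butyrate as control, followed by a ONE-Glo read.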
ELG1 repair inh: qHTS screen for small molecules that inhibit ELG1-dependent DNA repair in human embryonic kidney (HEK293T) cells expressing luciferase-tagged ELG1; HEK293T ELG1-luciferase reporter, luminescence, 16 h; DNA damage induced by 5-fluorouridine; Potency, µM (titrated, usually from 46.1 µM), for the others: at the highest dose activity change, negative = inhibition, usual class: inhibitors; hit rate 2.3% among 330,000; AID 504467, 2011; also: % is scaled to controls: 0 for no effect and ±100 for the full control effect; nearly all actives have a fitted effect of over 55% in size
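Luminescence from the luciferase reporter, measured 30 min after ONE-Glo reagent at room temperature, was the read-out. Beforehand, 2,000 cells per well were exposed for 16 hr at 37 °C to 5-fluorouridine together with compound or vehicle.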
ELG1 genotox: qHTS screen for small molecules that induce genotoxicity in human embryonic kidney (HEK293T) cells expressing luciferase-tagged ELG1. Potency, µM (titrated, usually from 46 µM), inactives show top-dose activity change, positive = activation, hits mostly activators. AID 504466, 2011. hit rate 1.3% among 330,000. HEK293T ELG1-luciferase reporter, luminescence, 16 h; also: % of control where 0% means no effect; nearly all actives have a fitted effect of over 60% in size
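HEK293T cells expressing luciferase-tagged ELG1 were treated with compound or DMSO for 16 hr at 37°C. Luciferase activity was then read after 30 min with ONE-Glo at room temperature; rising signal flags genetic stress.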
FLuc counter: qHTS profiling assay for firefly luciferase inhibitor/activator using purifed enzyme and Km concentrations of substrates (counterscreen for miR-21 project); Luciferin 4-monooxygenase (Photinus pyralis), P08659; purified FLuc, Km substrates, luminescence inhibition; Potency, µM (highest dose often 57.5 µM), for inactives: top-dose activity change, negative = inhibition, hits mostly inhibitors; hit rate 6.9% among 360,000;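 also: plate controls were vehicle for no effect and reference inhibitor for full effect; nearly all actives have a fitted effect of over 55% in size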
Target sequence (P08659 whole entry, looked up): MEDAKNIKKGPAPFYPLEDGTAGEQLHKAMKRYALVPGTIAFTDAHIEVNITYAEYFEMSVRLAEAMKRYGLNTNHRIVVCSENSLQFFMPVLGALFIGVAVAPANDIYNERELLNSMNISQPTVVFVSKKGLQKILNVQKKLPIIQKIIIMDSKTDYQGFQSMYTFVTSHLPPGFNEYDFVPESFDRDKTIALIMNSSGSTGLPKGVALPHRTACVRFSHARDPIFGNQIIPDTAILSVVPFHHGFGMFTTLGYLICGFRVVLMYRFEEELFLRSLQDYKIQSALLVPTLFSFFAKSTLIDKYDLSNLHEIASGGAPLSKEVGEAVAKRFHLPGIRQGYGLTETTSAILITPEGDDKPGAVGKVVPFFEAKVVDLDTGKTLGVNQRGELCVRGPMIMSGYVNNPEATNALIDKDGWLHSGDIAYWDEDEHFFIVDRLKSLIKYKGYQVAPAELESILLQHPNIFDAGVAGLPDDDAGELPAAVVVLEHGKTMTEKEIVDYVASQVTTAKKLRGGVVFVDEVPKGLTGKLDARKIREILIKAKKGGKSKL
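Biochemical qHTS of compounds, final roughly 60 µM downward over six points, against 10 nM purified firefly luciferase using Km concentrations of substrates (10 uM D-luciferin, 10 uM ATP) in Tris acetate pH 7.5 buffer; luminescence output.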
NPC1 promoter act: qHTS Assay for NPC1 Promoter Activators; hit rate 2.4% among 320,000; Potency, µM (titrated, usually from 9.22 µM), for inactives: top-dose activation, actives largely listed as activators; Huh7 NPC1 promoter luciferase reporter, 24 h; also: % of control where 0% means no effect; nearly all actives have a fitted effect of over 60% in size
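Compounds in DMSO were transferred onto Huh7 NPC1-luciferase reporter cells pre-incubated 2 h; after 24 h at 37 °C, Amplite reagent was dispensed and luminescence recorded 10 min later.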
Rab9 promoter act: qHTS Assay for Rab9 Promoter Activators; Huh7 Rab9 promoter-luciferase reporter, luminescence, 24 h; Potency, µM (doses to about 9.22 µM), for inactives: at the highest dose activation, negative = inhibition, most hits filed as activators; hit rate 2.8% among 320,000; also: % of control where 0% means no effect; nearly all actives have a fitted effect of over 60% in size
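Quantitative HTS format; Huh7 Rab9-luciferase reporter cells (1500/well) receive compound 2 h post-plating, incubate 24 h at 37 °C, then get luciferase reagent for 10 min before luminescence reading.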
* hit, by the source's call; ? = inconclusive; · = no result shown; [ ] = dose if it differs, or a comment. Calls follow the shape of the dose curve; as a rule, active = well fitted curve in the direction sought with a large enough effect; inconclusive = small, poorly fitted or top-dose-only effect, or another doubt; inactive = no such curve, though single readings can be large; an effect the other way counts as inactive or inconclusive. Potency is read from the fitted curve at half-maximal effect.

SMILES	SMN2 splice up	ELG1 repair inh	ELG1 genotox	FLuc counter	NPC1 promoter act	Rab9 promoter act
CCOC(=O)c1cnc(-n2nc(C)cc2C)nc1NCc1ccc2c(c1)OCO2	-18.2%	20.6µM*	-5.6%	-2.2%	0.1%	1.5%
COc1ccccc1NC(=O)Nc1nc(CC(=O)N2CCN(c3ccccc3F)CC2)cs1	·	16.4µM*	-12.5%	?	-14.1%	-8.8%
Cc1ccc(NC(=O)CSc2nn(-c3ccc(Cl)cc3)c(=S)s2)cc1S(=O)(=O)N(C)C	-58.5%	14.6µM*	1.4%	-10.0%	1.3%	-8.9%
COC(=O)Cc1ccc(NC(=S)NCCO)cc1	·	-0.6%	-4.7%	-1.4%	-2.0%	-4.2%
CC(CC(=O)O)(CC(=O)O)c1ccccc1	-6.1%[9.22 µM]	·	·	·	·	·
CC(=O)Nc1cccc(NC(=O)c2ccc(COc3ccccc3)cc2)c1	·	?	14.6µM*	2.13µM*	2.82µM*	2.82µM*
C[C@H](NC(=O)c1[nH]cnc1C(=O)Nc1ccc(CNC(=O)OC(C)(C)C)cc1)C(=O)OC(C)(C)C	·	16.4µM*	-13.2%	0.0%	-2.9%	-1.9%
c1nc(N2CCN(Cc3ccc4c(c3)OCO4)CC2)c2[nH]cnc2n1	-20.4%	?	-6.5%	-0.4%	-0.6%	-0.2%
O=C(CSc1ncnc2nc[nH]c12)N1CCN(c2ccc(Cl)cc2)CC1	-55.5%	18.4µM*	-8.9%	2.3%	2.2%	-4.5%
COCc1cc(=O)n2c(-c3ccccc3OC)n[nH]c2n1	9.9%	0.1%	-2.0%	-5.6%	1.2%	12.6%
CCCCOC(=O)Nc1ccc(N2CCOCC2)cc1	11.2µM*	?	?	15.1µM*	?	3.16µM*
O=C(Nc1ccc(Cl)cc1)Nc1cnccn1	·	7.4%	-3.5%	?	8.5%	-2.0%
CCC1CCCCN1C(=O)CSc1nnc(-c2ccc(Cl)cc2)o1 (configuration not stated)	-45.1%	-14.6%	-5.0%	-15.1%	1.3%	1.3%
COc1cccc(OCc2cc(C(=O)N3CCN(C4CCCC4)CC3)no2)c1	·	13.8%	0.7%	-4.7%	1.4%	-5.2%
Cc1cccc(C(C)C)c1NC(=O)Cn1c(=O)oc2cc(S(=O)(=O)N3CCCC3)ccc21	-23.4%	·	·	1.2%	·	·
CN(C)S(=O)(=O)N1CCC(Oc2cccc(C(=O)NC3CCCCC3)c2)CC1	·	-17.1%	-3.7%	-15.5%	-27.6%	-35.0%
O=C(c1ccc(Cn2c(=S)[nH]c3ccccc3c2=O)cc1)N1CCN(c2ccccn2)CC1	-97.5%	10.3µM*	-14.1%	6.1%	-8.2%	-14.1%
COc1cccc(/C=C2\SC(=S)N(CCC(=O)N3CCCCC3)C2=O)c1	·	-4.6%	-15.4%	-17.1%	-31.3%	-16.4%
CCOC(=O)C(C)Sc1ncnc2c1nnn2-c1ccc(F)cc1 (configuration not stated)	16.6%	?	17.4%	12µM*	?	?
Cc1cccc(NC(=O)CCS(=O)(=O)c2cc(Br)cc3c2N(C(=O)C2CC2)CC3)c1	1.8%	·	·	-5.3%	·	·
COc1ccc2cc(C(N)=O)/c(=N\NC(=O)c3ccccc3)oc2c1	·	?	?	10.7µM*	0.891µM*	0.708µM*
COc1ccc(N=NC2C(=O)N(c3ccccc3)N=C2C)cc1 (configuration not stated)	·	?	-1.8%	19µM*	19.5%	0.5%
O=C(Cc1c(F)cccc1Cl)NNC(=O)c1cccs1	·	?	3.2%	·	·	·
CCOC(=O)Cc1csc(SCn2nnc3ccccc3c2=O)n1	4.8%	9.3%	1.5%	-2.8%	3.4%	-0.4%
O=C(O)c1cccc(NC(=O)c2ccc3c(c2)C(=O)N(Cc2ccco2)C3=O)c1	·	1.9%	1.0%	0.953µM*	0.0%	-2.8%
SMILES	SMN2 splice up	ELG1 repair inh	ELG1 genotox	FLuc counter	NPC1 promoter act	Rab9 promoter act
Cc1ccc(N2C(=O)c3ccccc3C2O)nc1 (configuration not stated)	0.562µM*	?	?	1.51µM*	?	0.282µM*
CC(C)=CC(=O)Nc1ccc(S(=O)(=O)Nc2onc(C)c2C)cc1	·	2.8%	0.5%	-10.5%	-3.7%	4.6%
COc1ccccc1N1CCN(c2ncnc3c2cnn3-c2ccc(C)cc2)CC1	·	·	·	-17.2%	·	·
O=c1[nH]c(N/N=C/c2ccc(O)cc2)nc2ccccc12	22.4µM*	?	20.6µM*	10.7µM*	?	2.24µM*
c1ccc2sc(Sc3ncnc4sccc34)nc2c1	?	-3.3%	0.2%	0.953µM*	-6.9%	-14.7%
CN(C(=O)Cn1c(=O)n(CCC(=O)NCc2ccc3c(c2)OCO3)c(=O)c2sccc21)c1ccccc1	-3.2%	·	·	3.2%	·	·
CCc1cccc(NC(=O)Cn2nc3c4cc(F)ccc4n(Cc4cccc(C)c4)cc-3c2=O)c1	·	·	·	-2.5%	·	·
O=C(Nc1sc2c(c1C(=O)O)CCCCC2)c1cccs1	?	?	6.7%	2.69µM*	?	4.47µM*
CCN(CC)C(=O)Cn1c(=O)n(-c2ccc(Cl)c(Cl)c2)c(=O)c2c(C)c(C(=O)N(CC)CC)sc21	·	·	·	0.3%	·	·
CC(/C=C/c1ccc(N(C)C)cc1)=N\N=C(/N)SC1CC(=O)N(c2ccc(C(=O)O)cc2)C1=O (configuration not stated)	?	?	?	1.07µM*	26.1%	?
COC(=O)C1CN(C(=O)COc2ccc(Cl)cc2Cl)c2ccccc2O1 (configuration not stated)	·	4.5%	2.9%	19µM*	0.8%	1.4%
Cc1csc(NC(=O)c2cc(C)nc3ccccc23)n1	-0.9%	-4.5%	-7.2%	-9.4%	-6.8%	-1.8%
CN(C)c1nc(NCc2ccccc2)nc(N/N=C/c2ccccc2F)n1	-15.4%	?	-11.4%	-5.8%	-2.0%	0.0%
CNC(=O)c1c(NC(=O)/C=C/c2ccccc2Cl)sc2c1CCC2	·	·	·	9.53µM*	·	·
COc1ccc(NC(=O)CCSc2nc(-c3ccco3)cc(C(F)(F)F)n2)cc1OC	3.0%	·	·	0.0%	·	·
CN(C)c1ccc(N=c2sc3ccccc3n2C)cc1	-4.9%	?	6.51µM*	6.01µM*	?	?
O=C(NCCCN1CCOCC1)c1sc2cc([N+](=O)[O-])ccc2c1Cl	1.7%	4.9%	-3.3%	?	-0.4%	-6.1%
CCOC(=O)c1c(C)[nH]c(C(=O)COC(=O)CNC(=O)c2ccccc2Cl)c1C	·	?	?	10.7µM*	25.2%	?
